Source: PubChem BioAssay (several laboratories)
CCHF vOTU inh-1: CCHFV vOTU protease inhibition | AID 651958 | Pep-AMC fluorescence | inhibition, % at 11.5 µM | hit rate 0.55% among 370,000
Mtb hypoxia rep: reduces hypoxia-regulated biosensor signal in M. tuberculosis; fluorescence inhibition, % (test concentration not listed); M. tuberculosis hypoxia-regulated fluorescent reporter, fluorescence; hit rate 0.1% among 300,000; AID 1159583; in the data active = fluorescence inhibition mostly above about 23%, no sharp cut-off; inactive = mostly below about 17%
RN4220 kill: kills Staphylococcus aureus RN4220. S. aureus RN4220 growth, OD600, 16 h. inhibition, % (concentration not given with the values). hit rate 0.33% among 330,000. AID 1259311; in the data active = inhibition above about 85%
ugtP null kill: compounds lethal to S. aureus RN4220 ugtP deletion mutant; OD600 growth, 16 h; growth inhibition, % (concentration not given with the values); hit rate 0.54% among 330,000; in the data active = growth inhibition above about 68%
PriA SSB inh: blocks PriA binding to SSB C-terminal tail; hit rate 0.6% among 430,000; AID 1272365; inhibition, % at 33 µM; AlphaScreen SSBct-PriA binding, biotinylated peptide; in the data active = inhibition mostly above about 37%, no sharp cut-off; inactive = mostly below about 20%
CCHF vOTU inh-2: CCHFV vOTU protease inhibition, confirmation; shares compounds with CCHF vOTU inh-1; Recombinant CCHFV vOTU, Pep-AMC fluorescence; inhibition, % at 11.5 µM; hit rate 17% among 1,900; AID 686976
A number is an active result; – = inactive; · = no result given. Only some compounds are listed: those with a hit (about 1.4% of all), similar ones and a draw of the others. Rule as the data show it, unless noted: active = inhibition above about 30%; inactive = the rest.

SMILES | CCHF vOTU inh-1 | Mtb hypoxia rep | RN4220 kill | ugtP null kill | PriA SSB inh | CCHF vOTU inh-2
S=C(Nc1ccc2nsnc2c1)N1CCCCC1 | 96 | – | – | – | – | –
COC(=O)[C@@]12C[C@@H](CC(=O)NCCC(C)C)C(=O)N(CCc3ccc(OC)c(OC)c3)C1=CCC(C)(C)C2 | 30 | · | · | · | · | –
CCC(=O)Nc1ccc(S(=O)(=O)NCC2CCN(CCOC)CC2)c(C)c1 | · | · | · | · | – | ·
CC(C)CCOP(=O)(c1ccc(N(C)C)cc1)C(O)c1ccccc1F (centres undefined) | – | – | – | – | – | ·
O=C(Nc1cccc(C(=O)O)c1)/C(=C\C=C\c1ccccc1)NC(=O)c1ccccc1 | – | – | – | – | – | ·
COC(=O)c1c(C)[nH]c(C(=O)C(C)OC(=O)C2CC(=O)N(CCc3ccccc3)C2)c1C (centres undefined) | 33 | – | – | – | – | –
CN(C1=C(N2CCCCC2)C(=O)c2ccccc2C1=O)c1ccccc1 | 41 | – | – | – | – | –
c1ccc(-n2c(SCc3ccncc3)nnc2-c2ccco2)cc1 | – | · | – | – | – | ·
CCN(Cc1cc(=O)n2ccsc2n1)c1cccc2ccccc12 | 54 | – | – | – | – | –
CCOC(=O)CNC(=O)CSc1nc(CC(=O)NC2CC2)cc(=O)[nH]1 | · | · | · | · | – | ·
O=C(CSc1ccc(NC(=O)c2ccco2)nn1)NCc1cccs1 | · | · | · | · | – | ·
COC(=O)c1ccc(C)c(-n2c(N)c(C(=O)NC3CCCC3)sc2=S)c1 | · | · | · | · | – | ·
CN1c2ccccc2C(C)(C)C12C=Nc1c(cc(N3CCOCC3)c3ccccc13)O2 (centres undefined) | 102 | · | · | · | – | –
CCCCCCCCCCCCCCCCn1cc[n+](C)c1 | 39 | – | 101 | 99 | – | 50
C#CCNC(=O)C[C@@H]1C[C@@]2(C(=O)OC)CC(C)(C)CC=C2N(CCCCCCCC)C1=O | 31 | · | · | · | · | –
CN(C)c1ccc(/C=C/c2nc3ccccc3c(=O)n2CCO)cc1 | 30 | – | – | – | – | –
COCCCN1C(=O)C(CC(=O)NCCN2CCOCC2)CC(C(=O)N2CCCCCC2)=C1C (centres undefined) | – | · | · | · | · | ·
O=C(Nc1ccc(SC(F)F)cc1)c1ccc(Cl)c([N+](=O)[O-])c1 | · | · | · | · | – | ·
CCc1nc(C)cn1S(=O)(=O)c1ccc(Cl)c(Cl)c1Cl | – | – | – | – | – | ·
Nc1ccc2c(c1)Cc1cc(N)c(Cl)cc1-2 | 31 | · | · | · | – | –
Fc1ccc(-c2nnc(Cc3ccc(Cl)cc3)o2)cc1 | 30 | · | – | – | – | –
CN(C(=O)CSc1nccc(=O)[nH]1)C1CCCCC1 | 38.4 | – | – | – | – | –
CC(Nc1cccc2ccccc12)C(=O)N/N=C/c1ccccn1 (centres undefined) | 114 | · | · | · | · | –
CN(c1ccccc1)S(=O)(=O)c1ccc(C(=O)Nc2nc3c(F)cc(F)cc3s2)cc1 | · | · | · | · | – | ·
CS(=O)(=O)N(Cc1ccc(Cl)cc1)c1ccc(C(=O)NCC2CCCO2)cc1 (centres undefined) | – | – | – | – | – | ·
SMILES | CCHF vOTU inh-1 | Mtb hypoxia rep | RN4220 kill | ugtP null kill | PriA SSB inh | CCHF vOTU inh-2
COc1ccc(OC)c(S(=O)(=O)N2CCC3(CC2)OCCN3S(=O)(=O)c2ccccc2)c1 | 34.1 | – | – | – | – | –
O=C(CSc1nnc(-c2ccco2)o1)NC(=O)Cc1ccccc1 | – | – | – | – | – | ·
CC(C)C1NC2(C(=O)c3ccccc3C2=O)C2C(=O)N(c3ccc(F)cc3)C(=O)C12 (centres undefined) | 52.0 | – | – | – | – | –
COc1ccccc1/C=N/NC(=O)c1ccc(=O)n(C)c1 | 31 | · | · | · | · | –
CC(=O)Nc1ccc(NC(=O)CSc2nnc(-c3ccccn3)n2Cc2ccco2)cc1 | · | · | · | · | – | ·
O=C(NCc1ccc(F)cc1)C(=O)NCC1(c2cccs2)CCCC1 | · | · | · | · | – | ·
O=C(Cn1nnc(-c2cccc(C(F)(F)F)c2)n1)NNS(=O)(=O)c1cccc(C(F)(F)F)c1 | 32 | – | – | – | – | –
CN(C)c1ccc(/C=C/C(=O)c2ccc(O)cc2)cc1 | 35 | · | · | · | – | –
Cc1[nH]c2ccc(F)cc2c(=O)c1SC(F)(F)C(F)F | 30 | · | – | – | – | –
Cc1cc(C)c(Nc2cc(S(=O)(=O)O)c(N)c3c2C(=O)c2ccccc2C3=O)c(C)c1 | 47 | – | – | – | – | –
Cc1c(P(=S)(c2ccccc2)c2ccccc2)[n+]2ccccc2n1C/C=C/c1ccccc1 | 30 | · | · | · | · | –
Cc1ccc([N+](=O)[O-])cc1S(=O)(=O)N1CCN(c2cccc(Cl)c2)CC1 | · | · | · | · | – | ·
O=C(O)c1cccc(NC(=S)N/N=C/c2ccccc2OCc2ccc(Br)cc2)c1 | 30 | · | · | · | · | –
N#Cc1nccnc1OC1CCN(C(=O)CN2CCN(c3ccccc3)C2=O)C1 (centres undefined) | · | · | · | · | – | ·
Cc1nnc(C)n1N=Cc1cccn1C | · | · | – | – | – | ·
NC(=O)C1(N2CCCCC2)CCN(C2CC(=O)NC2=O)CC1 (centres undefined) | 31 | – | – | – | – | –
Cc1[nH]c(=O)[nH]c(=O)c1CCC(=O)Nc1ccc(C(F)(F)F)cc1 | · | · | · | · | – | ·
O=C(NCc1ccc(C(O)c2cccs2)s1)c1ccccc1Br (centres undefined) | · | · | · | · | – | ·
CC(C=Cc1ccco1)=NNC(=O)CNc1ccccc1C | · | – | – | – | · | ·
CCCCCCCCN1C(=O)[C@H](CC(=O)NCc2ccc(C)o2)C[C@@]2(C(=O)OC)CC(C)(C)CC=C12 | 30 | · | · | · | · | –
CS(=O)(=O)NCC1CCCN1c1ccccc1 (centres undefined) | · | · | · | · | – | ·
